Reference: PubChem BioAssay AID1508644 (National Center for Advancing Translational Sciences (NCATS), 2021)
Records with an inconclusive call do not appear. Active and inactive are the calls of the source. Calls come from the whole dose curve; as a rule, active = well fitted inhibition curve with a large enough effect; inconclusive = small, poorly fitted or top-dose-only effect; inactive = no such curve, though single readings can be large or run the other way.

Target: Peripheral myelin protein 22 (Rattus norvegicus) (UniProt P25094)
Sequence (P25094 whole entry, looked up): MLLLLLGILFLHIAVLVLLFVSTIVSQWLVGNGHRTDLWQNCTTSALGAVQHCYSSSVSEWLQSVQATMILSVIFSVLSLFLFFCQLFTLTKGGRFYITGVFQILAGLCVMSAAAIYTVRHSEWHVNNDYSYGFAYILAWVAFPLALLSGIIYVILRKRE
Experiment: Cell-based HiBiT reporter assay to measure PMP22 protein expression in S16 Pmp22-HiBiT cells
Conditions: S16 Schwann Pmp22-HiBiT, NanoGlo luminescence, 48 h; series mostly up to 27.9 µM; activity change, negative = inhibition: at the top concentration
Text: Assay Provider: Jim Inglese Ph.D. National Center for Advancing Translational Science, National Institutes of Health, Rockville, MD CMT is a heterogeneous group of neurological disorders that affect approximately 1 in 2,500 people. In particular, the most common form of CMT, CMT1A is genetically linked to the duplication of the PMP22 gene which leads to Schwann cell overexpression, thus manifesting itself as a typical case of dose-sensitive diseases. To identify small molecule compounds that can mediate the expression of PMP22 we developed a phenotypic assay screening strategy by utilizing genome editing techniques to construct Schwann cell lines containing novel reporter technology to monitor the transcriptional or translational regulation of PMP22. For high sensitivity we use a bioluminescent reporter system embedded in the 3' UTR of the PMP22 gene (S16(c9) Pmp22-F2sN) to identify compounds that inhibit gene expression. […] We can further discriminate the effect of all transcriptionally active molecules on PMP22 translation or stability with an assay that incorporates a short NLuc peptide (HiBiT) at the C-terminus of expressed PMP22 (S16(f8) PMP22-HiBiT) allowing alpha complementation and luminescence detection of membrane-associated PMP22 protein. These assays were screened against the NCATS Sytravon Library Collection. Miniaturization of these assays to 1536-well plate format for quantitative high throughput screening (qHTS) yielded rich data sets immediately from the qHTS assay (S16(c9) Pmp22-F2sN), when compared with data from a cell viability assay (Cell TiterGlo) to identify compounds that decreased the output signals through cellular toxicity to streamline the selection process of actives for subsequent characterization using the HiBiT assay (S16(f8) PMP22-HiBiT).
Cell-based HiBiT reporter assay in S16 Pmp22-HiBiT cells PROTOCOL TABLE (format as described by Inglese J, Shamu CE and Guy RK. 2007) SEQUENCE No. (e.g., 1, 2, 3, etc.); PARAMETER (e.g., Cells, Incubation, Reagent, etc.); VALUE and DESCRIPTION. 1. Cells. Add 1,500 cells in 5 uL in growth media (DMEM High Glucose, No Phenol Red media + 10% heat-inactivated FBS + 1% Pen/Strep supplemented media) per well into Greiner 1536-well white/solid bottom high base, TC-treated plates. 2. Compounds. Library compounds and controls added at 23nL per well, transferred by Pin Tool. 3. Incubation. Incubate plates at 37C, 5% CO2, 95% RH for 48 h. 4. Media removal. Invert and centrifuge plates. 5. Reagent. Add 3uL NanoGlo HiBiT Lytic Detection Reagent per well of Greiner 1536-well plates. 6. Incubation. Incubate plates at room temperature for 15 min., protect from light. 7. Detector. NLuc luminescence measured using CCD-based camera (Viewlux). NOTES (numbers refer to Sequence numbers above; values are from representative experiments) 7. Luminescence Read: Clear filter; Exposure = 10 sec, Gain = High, Speed = Slow, Binning = 2X REFERENCES: 1. Inglese J, Shamu CE and Guy RK, Reporting data from high throughput screening of small molecule libraries, Nature Chemical Biology, 2007, 3(8): 438-441. doi.org/10.1038/nchembio0807-438 2. Yasgar A, Shinn P, Jadhav A, Auld DS, Michael S, Zheng W, Austin CP, Inglese J and Simeonov A, Compound Management for Quantitative High-Throughput Screening. J. Assoc. Lab. Auto., 2008, 13: 79-89. doi: 10.1016/j.jala.2007.12.004

Potency, active:
COC(=O)c1ccccc1NC(=O)c1nc(S(=O)(=O)Cc2cccc(C)c2)ncc1Cl 6.45 µM
Cc1cccc(CS(=O)(=O)c2ncc(Cl)c(C(=O)Nc3nc4ccc(F)cc4s3)n2)c1 3.63 µM
Cc1ccc(C)c(N2CCN(CCCNC(=O)Cn3c(-c4cccs4)cc4ccccc43)CC2)c1 7.24 µM
COc1ccc(NC(=O)c2nc(S(=O)(=O)Cc3ccc(C)cc3)ncc2Cl)cc1 10.2 µM
Cn1c(=O)oc2cc(S(=O)(=O)N3CCCC(C(=O)N4CCN(c5ccc(Cl)cc5)CC4)C3)ccc21 (centres undefined) 4.07 µM
Cc1ccc(C)c(NC(=O)Cn2c(=O)n(Cc3ccccc3)c(=O)c3oc4ccccc4c32)c1 14.5 µM
COC(=O)CS(=O)(=O)c1nc2ccccc2nc1N1CCCCC1 14.5 µM
Cc1ccc(S(=O)(=O)c2nnn3c2nc(NC2CCCCCC2)c2sccc23)cc1C 14.5 µM
O=C(Cn1c(-c2cccs2)cc2cc(F)ccc21)NCCCN1CCN(c2ccccc2F)CC1 12.9 µM
COCCCNC(=O)c1ccc(-n2c(-c3ccccc3)cc3c2CCC(C)C3)cc1 (centres undefined) 5.75 µM
COc1ccccc1Nc1c2c(nc3ccc(NC(=O)/C=C/c4cccc(OC)c4OC)cc13)CCCC2 5.13 µM
COc1ccccc1-c1cc(C(F)(F)F)nc(S(=O)(=O)CCCC(=O)Nc2ccc(F)cc2F)n1 5.13 µM
CCOC(=O)c1c(NC(=O)c2nc(S(C)(=O)=O)ncc2Cl)sc(C(C)=O)c1C 3.24 µM
CCc1nnc(NC(=O)c2nc(S(C)(=O)=O)ncc2Cl)s1 10.2 µM
COc1ccccc1Nc1nn2c(=O)c3ccc(C(=O)Nc4ccc(F)cc4)cc3nc2s1 9.12 µM
Cc1ccc(NC(=O)c2nc(S(=O)(=O)Cc3cccc(C)c3)ncc2Cl)cc1 4.57 µM
COc1ccccc1-c1cc(C(F)(F)F)nc(S(=O)(=O)CCCC(=O)Nc2ccccc2F)n1 10.2 µM
O=C(Cn1c(-c2cccs2)cc2ccccc21)NCCCN1CCN(c2ccc(F)cc2)CC1 6.45 µM
CC(=O)N1CCc2c(sc(NC(=O)CSc3ccccc3)c2-c2nc3ccccc3s2)C1 16.2 µM
COc1ccc(Br)cc1CC1C(=O)Nc2ccccc21 (centres undefined) 9.12 µM

Activity change, negative = inhibition, inactive:
O=C(NCCCN1CCN(c2ccc(F)cc2)CC1)c1cc2c(Cl)nc3ccccc3c2s1 -1.33%
COc1ccc(NC(=O)c2oc3ccccc3c2NC(=O)Cc2ccc(F)cc2)c(OC)c1 30.2%
COc1ccc(Nc2nc3c(S(=O)(=O)c4ccccc4)nnn3c3ccc(Cl)cc23)cc1 -26.5%
Cc1ccc(C(=O)Nc2ccc(S(=O)(=O)N3CCC(c4nc5ccccc5s4)CC3)cc2)cc1 -18.4%
Cc1cccc(-n2c(=O)c3c(c4cc(C)ccc4n3C)n(CC(=O)NCCC3=CCCCC3)c2=O)c1 -18.6%
Cc1cccc(N2CCN(C(=O)C3CCCN(S(=O)(=O)c4ccc5c(c4)oc(=O)n5C)C3)CC2)c1C (centres undefined) 56.1%
Cc1c(Cl)cccc1NC(=O)c1oc2ccc(S(=O)(=O)N3CCC4(CC3)OCCO4)cc2c1C 30.2%
Cc1cccc(Nc2c3c(nc4nncn24)CCC3)c1C -20.4%
CCCn1c(=N)c(C(=O)NC(C)c2ccccc2)cc2c(=O)n3ccccc3nc21 (centres undefined) 23.9%
CCc1ccc(NC(=O)Cn2c(=O)n(-c3ccc(OC)cc3)c(=O)c3ccc(C(=O)NCc4ccc(C)cc4)cc32)cc1 -22.4%
Cc1cc(C)c(NC(=O)Cn2c(=O)n(Cc3ccco3)c(=O)c3ccc(C(=O)NC4CCCC4)cc32)c(C)c1 9.98%
Cc1ccc(CN2C(=O)C(O)(c3c(C)[nH]c4ccccc34)c3ccccc32)cc1 (centres undefined) -24.2%
CCc1ccc(OCC(=O)Nc2cc3oc4ccccc4c3cc2OC)cc1 2.28%
CCCCS(=O)(=O)c1nc(-c2ccc(Br)cc2)cc(-c2ccccc2)c1C#N 100%
CCS(=O)(=O)c1ncc(Cl)c(C(=O)Nc2c(C(=O)c3ccc(C)cc3)oc3ccccc23)n1 -7.57%
Cc1ccc(C)c(NC(=O)Cn2c(=O)n(Cc3ccc4c(c3)OCO4)c(=O)c3ccc(C(=O)NC4CCCCC4)cc32)c1 10.8%
CCN(CC)CCNC(=O)c1cc(-c2ccc(Br)s2)nc2ccccc12 -2.44%
Cc1ccc(NC(=O)N2CCc3cc(S(=O)(=O)N4CCC(C)CC4)ccc32)cc1F 10.6%
CCOc1ccc(NC(=O)CSc2oc(-c3ccc(F)cc3)nc2S(=O)(=O)c2ccc(C)cc2)cc1 -11.9%
